About 79,000 compounds went through this panel and 15% of them were active in at least one assay; those are over-represented in the sample as a whole. Calls of active or inactive are those of the source. No stated cut-off is given here; in the data, active means growth inhibition above about 70%; inactive means the rest.
Columns and labels:
[1] = NCI Yeast Anticancer Drug Screen. Data for the rad50 strain (AID 155);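 further: 0% = growth of vehicle-only cultures of the same strain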; settings: S. cerevisiae rad50 strain growth inhibition; at 50.0 µM; hits give high values
Procedure, shortened: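 Relative growth inhibition (compound vs vehicle) was measured in yeast with a defined repair-gene alteration.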

[2] = NCI Yeast Anticancer Drug Screen. Data for the mec2-1 strain (AID 157); settings: S. cerevisiae mec2-1 strain, at 50.0 µM, hits give high values
Procedure, shortened: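 Mutant yeast (mec2-1) grown with compound; growth inhibition relative to vehicle control reported.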

[3] = NCI Yeast Anticancer Drug Screen. Data for the sgs1 mgt1 strain (AID 161);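 further: 0% = growth of cultures given vehicle only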; settings: S. cerevisiae sgs1 mgt1 strain, at 50.0 µM, hits give high values
Procedure, shortened: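 Percent growth inhibition was derived by comparing compound-exposed mutant yeast with vehicle-exposed cultures. The strain carries alterations in DNA damage repair.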

[4] = NCI Yeast Anticancer Drug Screen. Data for the cln2 rad14 strain (AID 165);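 further: 0% = growth equal to vehicle treated cultures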; settings: S. cerevisiae cln2 rad14 strain, at 50.0 µM, hits give high values
Procedure, shortened: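 Readout is yeast growth inhibition versus vehicle-treated controls, using a strain with cln2 and rad14 alterations exposed to compound.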

[5] = NCI Yeast Anticancer Drug Screen. Data for the bub3 strain (AID 167); settings: S. cerevisiae bub3 mutant strain, at 50.0 µM, hits give high values
Procedure, shortened: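 Screening used yeast with an engineered genetic alteration affecting cell cycle control. Compound-exposed cultures were compared with vehicle cultures, and reduced growth was taken as inhibition.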

[6] = NCI Yeast Anticancer Drug Screen. Data for the mlh1 rad18 strain (AID 175); settings: S. cerevisiae mlh1 rad18 strain growth inhibition; at 50.0 µM; hits give high values
Procedure, shortened: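 Genetically defined yeast (DNA repair-deficient) exposed to compounds; growth inhibition determined relative to vehicle.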

Measured: growth inhibition

COC(=O)C1(C)C=CC(=O)C2(C)C1C(O)C1OC3CC(c4ccoc4)C(C)=C3C1(C)C2CC(=O)O (configuration not stated)
inactive: [1] 19.9% | [2] -7% | [3] 20.1% | [4] 12.4% | [5] 10.8% | [6] -21.3%

COc1ccccc1Nc1n[nH]c(=S)s1
inactive: [1] 11.5% | [2] -5.9% | [3] 58.5% | [4] 16.9% | [5] 14.1% | [6] 5.05%

COc1c(OC(C)=O)c(OC(C)=O)cc2c1-c1ccc(OC)c(=O)cc1C(NC(C)=O)CC2 (configuration not stated)
inactive: [1] 1.65% | [2] -1.35% | [3] 15.8% | [4] 1.35% | [5] -33.3% | [6] 8.35%

O=C(O)c1ccc(C2C(=O)N[C@@H]3CCC[C@H]23)cc1 (some centres not stated)
inactive: [1] -33% | [2] -5.75% | [3] -22.1% | [4] 6.05% | [5] -12.9% | [6] -32.1%

CCCCCCCCCCCCOc1ccc(Sc2ccc(OCCCCCCCCCCCC)cc2C)c(C)c1
inactive: [1] -16.2% | [2] -8.05% | [3] -0.95% | [4] -26.2% | [5] 6.35% | [6] -11.2%

CN/C=C(/c1ccc(OC)cc1)C(O)c1ccc(OC)c(OC)c1 (configuration not stated)
inactive: [1] -17.9% | [2] -16.2% | [3] -38% | [4] 2.75% | [5] -10.8% | [6] -20.4%

COc1ccc(Cc2ccccc2)cc1
inactive: [1] -2% | [2] -13.2% | [3] 17.4% | [4] 7.8% | [5] -4.55% | [6] 6.65%

CCCNS(=O)(=O)c1nc2ccccc2s1
inactive: [1] -26% | [2] -15.2% | [3] -5.6% | [4] -22.1% | [5] 2.65% | [6] -20.8%

CNC(=O)SCC(NC(=O)CCC(N)C(=O)O)C(=O)NCC(=O)O (configuration not stated)
inactive: [1] -7.45% | [2] 9.55% | [3] 27.4% | [4] 28.4% | [5] 18.4% | [6] 36.3%

Cc1cc([N+](=O)[O-])ccc1NS(=O)(=O)c1ccccc1
inactive: [1] 24.9% | [2] 39.5% | [3] 42.9% | [4] 15.5% | [5] 18.1% | [6] 36.6%

C=CCC1(C(=O)OC)CCC/C(=N\O)C1 (configuration not stated)
inactive: [1] 7.5% | [2] -17.8% | [3] -19.4% | [4] 4.1% | [5] -26.9% | [6] -3.45%

CC(=O)OC(C)C(C)Br (configuration not stated)
inactive: [1] 9.75% | [2] 4.4% | [3] -9.35% | [4] -25.1% | [5] -13% | [6] 4.9%

CN(C)c1nc(N/N=C\C(O)C(O)C(O)C(O)CO)nc(N(C)C)n1 (configuration not stated)
inactive: [1] -1.55% | [2] 2.45% | [3] -7.1% | [4] 1.15% | [5] 32.1% | [6] 9%

Cc1ccccc1NC(=O)c1ccccc1Cl
inactive: [1] -19.3% | [2] -18.6% | [3] -6.9% | [4] -31.8% | [5] -19.1% | [6] -25.6%

CN(C)S(=O)(=O)N(C)C
inactive: [1] -1.55% | [2] 6.4% | [3] 15.4% | [4] 6.1% | [5] -8.45% | [6] 26.2%

Cn1cnc([N+](=O)[O-])c1SCC(=O)O
inactive: [1] -36.4% | [2] -0.6% | [3] -29.5% | [4] -22.9% | [5] -17.9% | [6] -3.7%

O=C(O)c1cc(O)c(C(=O)O)cc1O
inactive: [1] -3.2% | [2] -9.15% | [3] -18.6% | [4] -15.2% | [5] -3.25% | [6] 0.3%

COc1ccc2nc(C)c3c(c2c1)C(=O)N(CCC[N+]1([O-])CC[N+]([O-])(CCCN2C(=O)c4c(c5cc(OC)ccc5[n+]([O-])c4C)C2=O)CC1)C3=O (configuration not stated)
inactive: [1] -0.2% | [2] -7.8% | [3] -5.65% | [4] -35.7% | [5] 2.3% | [6] 26.1%

CCOc1ccc(NC(=S)N/C=C(/C#N)C(N)=O)cc1
inactive: [1] -13.6% | [2] -26.4% | [3] -15.3% | [4] -14.2% | [5] -16.9% | [6] -3.5%

O=C(Nc1ccc(Cl)cc1C(F)(F)F)C(=O)C1CCCS1(=O)=O (configuration not stated)
inactive: [1] -7.05% | [2] -10.9% | [3] -4.5% | [4] 12.9% | [5] -6.4% | [6] -8.8%

CC(C)(C)C(=O)C[n+]1ccccc1
inactive: [1] 3.85% | [2] -6.45% | [3] 8.45% | [4] -15% | [5] 5.35% | [6] 15.2%

Cc1cc(N(CCC#N)CCC#N)ccc1/C=C(\NC(=O)/C=C/c1ccccc1)C(=O)N=[N+]=[N-]
inactive: [1] -30.4% | [2] -31.9% | [3] -44.9% | [4] -19.4% | [5] -21.1% | [6] -7.2%

C=CCc1ccc(OC(=O)Nc2cccc(OC)c2)c(OC)c1
active: [1] 74.5% | [2] 86.8% | [3] 73.9%
inactive: [4] -7.45% | [5] 53.9% | [6] 68.8%

CCC(C)(C1CCC(=O)CC1)C1CCC(=O)CC1
inactive: [1] 33.6% | [2] -5.75% | [3] -0.7% | [4] -7% | [5] -0.75% | [6] 7.85%

CCCOc1nc(N)c2cnn(C3CCCCO3)c2n1 (configuration not stated)
inactive: [1] -14.9% | [2] -25.5% | [3] 8.05% | [4] 16.1% | [5] 14.2% | [6] -9.25%

C=C(C)C#CC(O)(C(=O)OC1CCN(C)CC1)C(C)C (configuration not stated)
inactive: [1] -7.95% | [2] -14% | [3] -21.1% | [4] 7.2% | [5] 20.9% | [6] -22.1%

COC(=O)C1=C(C(=O)OC)P2(C)(C)OC(c3ccccc3)CN2C1(c1ccccc1)c1ccccc1 (configuration not stated)
inactive: [1] 18% | [2] 9.15% | [3] -2.4% | [4] -80% | [5] 0.3% | [6] 40.9%

COc1ccc(C=Nc2c(N)[nH]c(=S)[nH]c2=O)cc1
inactive: [1] -15% | [2] -12.8% | [3] -4.15% | [4] 0.7% | [5] -27.8% | [6] -51.7%

Cc1cnc(C)c(C(O)c2ccccc2)n1 (configuration not stated)
inactive: [1] -5.9% | [2] -10.3% | [3] -3.7% | [4] -17.9% | [5] -9.3% | [6] -3.65%

O=C1CCC2(O1)c1ccc(O)cc1Oc1cc(O)ccc12
inactive: [1] 1.05% | [2] -24.1% | [3] -17.4% | [4] -3.9% | [5] 7.6% | [6] -7.3%

O/N=C\c1cc2ccccc2c[n+]1Cc1ccc2ccccc2c1Br
inactive: [1] 9.25% | [2] 32.1% | [3] 44.6% | [4] 48% | [5] 2.9% | [6] 38.8%

O=C(OCCNC(=O)N1CCOCC1)OCCNC(=O)N1CCOCC1
inactive: [1] -16.8% | [2] -2% | [3] -8.55% | [4] 40.6% | [5] -3.2% | [6] 11.3%

O=C(OCCc1ccccc1)C(O)c1ccccc1 (configuration not stated)
inactive: [1] 11.3% | [2] -6.05% | [3] 3% | [4] 10.7% | [5] 6.6% | [6] -1.3%

CC1CCCCc2nc3c(c(=O)n21)CCCC3 (configuration not stated)
inactive: [1] 9.3% | [2] -11.8% | [3] 34% | [4] 0.25% | [5] 25.6% | [6] 41%

C/C(CC(=O)Nc1ccc(C)cc1C)=N/N=C(N)N
inactive: [1] -10.8% | [2] -17.2% | [3] -15.2% | [4] 15.4% | [5] -17.7% | [6] -17.1%

Cc1nnc2cc(C(=O)O)c3ccccc3n2c1=O
inactive: [1] -28.6% | [2] -30.6% | [3] -13.4% | [4] -30.6% | [5] -20.1% | [6] -31.8%

Clc1ccc(N2C(c3ccccc3)=N[C@@H](N3CCOCC3)[C@@H]2N2CCOCC2)cc1
inactive: [1] -13.2% | [2] -15.9% | [3] -9.95% | [4] -30.9% | [5] -1.5% | [6] -4.7%

Source: PubChem BioAssay (NCI)
